Source: PubChem BioAssay (Broad Institute)
Most compounds without a hit are left out; they make up all but 6.7% or so of the library.
Pf Dd2 growth: inhibitors of Plasmodium falciparum Dd2 growth; P. falciparum Dd2 growth, SYBR Green, 72 h; stronger effect = lower value; activity change, % at 10 µM; actives 2.3% (n = 94,000); in the data active = activity change below about -80%
Tcruzi prolif: blocks T. cruzi growth in NIH3T3 culture | T. cruzi beta-gal in NIH3T3, GalScreen luminescence, 90 h | inhibition, % at 8.34 µM | actives 5.9% (n = 77,000) | AID 624255;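 active = mean inhibition above about 93%, with at least 55% of replicates each passing it, limit read from the data, passing the limit was not always enough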
C diff growth: blocks growth of Clostridium difficile. actives 0.25% (n = 86,000). growth activity, negative = inhibition, % at 16 µg/mL (by protocol). Clostridium difficile clinical isolate growth, OD600, 24 h; stronger effect = lower value. AID 1259249;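 active = mean growth activity at or below -80% and every replicate also at or below -80%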;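 note: 0% = DMSO wells and -100% = levofloxacin 16 µg/mL wells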
Starred values were filed as active, the others as inactive; ? = inconclusive; / = not tested or not shown.

SMILES	Pf Dd2 growth	Tcruzi prolif	C diff growth
CN1C(=O)c2cc(NC(=O)c3ccc(F)c(F)c3)ccc2OC[C@H]2O[C@H](CC(=O)N[C@@H]3CCN(Cc4ccccc4)C3)CC[C@H]21	/	91	8
C[C@@H]1CN([C@H](C)CO)S(=O)(=O)c2ccc(-c3ccncc3)cc2O[C@H]1CN(C)Cc1ccc(Oc2ccccc2)cc1	-87*	53	11
C[C@@H]1CN([C@H](C)CO)C(=O)c2cc(-c3ccccc3F)cnc2O[C@@H]1CN(C)C(=O)C1CCC1	20	6	3
CO[C@@H]1CN(C)C(=O)c2cc(NC(=O)Nc3ccc(C(F)(F)F)cc3)ccc2OC[C@H](C)NC[C@@H]1C	?	-2	/
CCc1csc(N2[C@H](C#N)[C@@H](c3ccc(-c4ccc(F)cc4)cc3)[C@@H]2CO)n1	-12	93	1
C[C@H]1CN([C@@H](C)CO)S(=O)(=O)c2ccc(C3=CCCC3)cc2O[C@H]1CN(C)C(=O)C1CCCCC1	-29	89	4
C[C@H](O)C#Cc1ccc2c(c1)O[C@H](CN(C)Cc1ccncc1)[C@@H](C)CN([C@@H](C)CO)S2(=O)=O	-62	71	1
C[C@H]1CCCCO[C@@H](CN(C)C)[C@@H](C)CN([C@@H](C)CO)C(=O)c2cc(NS(C)(=O)=O)ccc2O1	7	15	-1
COCC(=O)Nc1ccc2c(c1)C(=O)N(C)C[C@@H](OC)[C@@H](C)CN(C(=O)c1ccncc1)[C@@H](C)CO2	17	0	-3
COc1ccc2c3c(n(C)c2c1)[C@H](CO)N(C(=O)C1CC1)CC31CCN(C)CC1	-86*	/	3
C[C@@H]1CN([C@H](C)CO)C(=O)c2cc(N(C)C)ccc2O[C@@H]1CN(C)C(=O)Nc1ccc(C(F)(F)F)cc1	-17	/	-3
C[C@H]1CN([C@@H](C)CO)S(=O)(=O)c2ccc(-c3ccc(F)cc3)cc2O[C@H]1CN(C)CC1CC1	-82*	/	3
COc1cccc(C#Cc2ccc([C@H]3[C@@H](CO)N4C(=O)CN(C(=O)Cc5ccccc5)C[C@H]34)cc2)c1	-94*	/	2
Cc1ccc(-c2ccc3c(c2)O[C@H](CN(C)C(=O)C2CCC2)[C@@H](C)CN([C@@H](C)CO)S3(=O)=O)cc1	-48	67	-7
O=C(C1CCCC1)N1CC[C@@H]2[C@H]1c1cc(-c3cccc(F)c3)ccc1N[C@@H]2CO	-82*	/	60
COc1ccc(CN(C)C[C@@H]2Oc3ccc(NC(=O)CCCCCC(=O)Nc4ccccc4N)cc3CC(=O)N([C@@H](C)CO)C[C@@H]2C)cc1	-87*	/	-3
C[C@H](CO)N1C[C@H](C)[C@@H](CN(C)Cc2ccccc2)Oc2c(NC(=O)Nc3ccc(F)cc3)cccc2C1=O	-43	14	-11
CCCN(C)C[C@H]1OCCCC[C@@H](C)Oc2ccc(NC(=O)Cc3ccccc3)cc2C(=O)N([C@@H](C)CO)C[C@H]1C	-86*	23	1
C/C=C/c1cnc2c(c1)C(=O)N([C@@H](C)CO)C[C@@H](C)[C@H](CN(C)Cc1ccccc1F)O2	20	/	/
OC[C@@H]1Nc2ccc(-c3cccc(F)c3)cc2[C@@H]2[C@H]1CCN2Cc1ccncc1	-92*	/	42
CC(C)(C)[S@](=O)N1Cc2cc(C(=O)N3CCCCC3)nc(-c3cccc(-c4ccc(F)cc4)c3)c2[C@@H]1CCO	-26	78	/
COc1ccc(NC(=O)N(C)C[C@H]2Oc3c(NC(=O)c4nc5ccccc5s4)cccc3C(=O)N([C@@H](C)CO)C[C@@H]2C)cc1	-27	1	1
Cc1ccc(S(=O)(=O)N(C)C[C@@H]2OCCCC[C@@H](C)Oc3ccc(NS(=O)(=O)c4cccs4)cc3C(=O)N([C@H](C)CO)C[C@@H]2C)cc1	-56	61	/
CC(C)CC#Cc1cnc2c(c1)C(=O)N([C@H](C)CO)C[C@@H](C)[C@@H](CN(C)Cc1ccccc1)O2	-16	/	5
CO[C@H]1CN(C)C(=O)c2ccc(NC(=O)Nc3ccc(Cl)cc3)cc2OC[C@@H](C)NC[C@@H]1C	/	-71	/
C[C@H](CO)N1C[C@H](C)[C@H](CN(C)S(=O)(=O)c2ccccc2)Oc2cc(C#Cc3ccncc3)ccc2S1(=O)=O	-80	50	3
C[C@@H]1CN([C@H](C)CO)C(=O)c2c(c3ccccc3n2C)-c2ccccc2CO[C@@H]1CN(C)S(=O)(=O)c1cn(C)cn1	16	90	-11
C[C@H]1CN([C@@H](C)CO)S(=O)(=O)c2ccc(C#CCN(C)C)cc2O[C@H]1CN(C)S(=O)(=O)c1cccc(F)c1	-17	/	1
